Screening data as filed in PubChem BioAssay.
Sampled rows, rich in hits. Any-hit rate of the full collection: about 4%.
ERAP1 HTS inh: human ERAP1 aminopeptidase inhibitors, primary screen, biochemical, single point, plate reader; inhibition, % at 10.7 µM; Endoplasmic reticulum aminopeptidase 1 (Homo sapiens), Q9NZ08; recombinant ERAP1, Leu-AMC fluorescence, 60 min; hit rate 0.15% among 340,000;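 active means mean replicate inhibition of at least 30%, or all replicates individually reaching that 30% level; inactive means mean below 30% and not every replicate reaching it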;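 further: 0% = neutral control wells and 100% = L-leucinethiol positive control wells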
Target sequence (Q9NZ08 whole entry, looked up): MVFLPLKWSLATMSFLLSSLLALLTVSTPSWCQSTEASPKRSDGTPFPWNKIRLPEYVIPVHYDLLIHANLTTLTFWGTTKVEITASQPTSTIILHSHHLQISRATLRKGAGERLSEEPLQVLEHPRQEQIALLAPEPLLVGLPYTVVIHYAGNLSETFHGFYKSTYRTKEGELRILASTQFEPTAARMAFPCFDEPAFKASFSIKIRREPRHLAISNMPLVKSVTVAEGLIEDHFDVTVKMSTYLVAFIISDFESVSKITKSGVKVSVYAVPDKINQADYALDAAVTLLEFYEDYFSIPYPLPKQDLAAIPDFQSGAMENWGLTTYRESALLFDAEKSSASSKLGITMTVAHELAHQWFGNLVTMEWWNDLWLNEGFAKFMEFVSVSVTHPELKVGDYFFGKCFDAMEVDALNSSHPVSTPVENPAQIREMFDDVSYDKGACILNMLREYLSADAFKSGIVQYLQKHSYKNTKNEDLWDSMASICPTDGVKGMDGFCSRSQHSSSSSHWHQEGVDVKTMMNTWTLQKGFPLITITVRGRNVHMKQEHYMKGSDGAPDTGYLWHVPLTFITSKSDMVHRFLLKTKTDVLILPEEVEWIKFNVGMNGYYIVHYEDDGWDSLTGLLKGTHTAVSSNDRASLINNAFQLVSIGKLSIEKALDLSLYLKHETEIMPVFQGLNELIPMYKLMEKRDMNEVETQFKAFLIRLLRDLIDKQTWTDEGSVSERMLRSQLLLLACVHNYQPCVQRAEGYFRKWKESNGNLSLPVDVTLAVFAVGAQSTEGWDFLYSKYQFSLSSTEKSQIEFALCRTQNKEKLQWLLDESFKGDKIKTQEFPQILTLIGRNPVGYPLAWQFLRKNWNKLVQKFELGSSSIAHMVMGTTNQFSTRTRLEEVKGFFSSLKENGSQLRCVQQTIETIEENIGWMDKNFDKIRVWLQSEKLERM
MLL AF4-AF9 inh: inhibitors of AF4 peptide binding to AF9, primary screen, biochemical, AlphaScreen, biotin-AF4 peptide, FLAG-AF9, single point. Protein AF-9 (Homo sapiens), P42568. inhibition, % at 10 µM. hit rate 0.47% among 350,000;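 active means every replicate reaching a set inhibition limit, whatever the replicate mean, cut at about 25% in these data; inconclusive means mean inhibition reaches that limit but some replicates miss it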;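 further: 0% = plate neutral control median and 100% = total signal loss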
FGF22 binding: binders of human FGF22 protein, primary screen, FGF22 synaptogenesis inhibitor project, biophysical, thermal shift, single point | Fibroblast growth factor 22 (Homo sapiens), Q9HCT0 | recombinant FGF22 thermal shift, SYPRO orange fluorescence; percent of sucrose octasulfate shift, DMSO zero | activity (Tm shift, normalised), % at 9.99 µM | hit rate 1.5% among 340,000;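 active means mean Tm shift, scaled 0 neutral to 100 positive control, at about 1.3% or above, every replicate too, limit read from the data; inconclusive means no clear call, values can overlap the other calls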
DENV2 CPE: inhibitors of DENV2 cytopathic effect, primary screen, cell-based, plate reader, single concentration; DENV2-infected cells, cytopathic effect rescue; CPE inhibition, % at 9.99 µM; hit rate 1.7% among 350,000; AID 651640, 2012; in the data active means CPE inhibition above about 20%, passing the limit was not always enough; inconclusive means no clear call, values can overlap the other calls; tested in BHK-21 cells;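 further: 0% = median of neutral control wells and 100% = median of positive control wells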
RAD52 anneal inh: RAD52 DNA annealing inhibitors, primary screen, biochemical, FRET, single point, set 2. recombinant RAD52 DNA annealing, FRET fluorescence. inhibition, % at 18.7 µM. hit rate 0.46% among 360,000. AID 651710, 2012;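 active means every replicate showing at least 50% inhibition; inconclusive means mean inhibition at least 50% but not in every replicate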
* marks the source's active call; other numbers are inactive results; ? = inconclusive; · = not tested or not shown; ! = not confirmed by another sample.

SMILES	ERAP1 HTS inh	MLL AF4-AF9 inh	FGF22 binding	DENV2 CPE	RAD52 anneal inh
C[C@@H]1CN([C@@H](C)CO)C(=O)Cc2cc(NC(=O)Nc3ccc4c(c3)OCO4)ccc2O[C@H]1CN(C)C(=O)Nc1ccc2c(c1)OCO2	1	4	0	-2	2
O=C(NCc1ccco1)C1CCCN1C(=O)Nc1cccc(Cl)c1 (centres undefined)	1	-1	43*	0	-9
CCS(=O)(=O)N1CCCCN2[C@H](C1)[C@@H](c1ccc(-c3ccc(C#N)cc3)cc1)[C@@H]2CO	7	2	0	41*	-60
O=C(C1=C[C@@H](C2CC2)C[C@@H](OCc2ccc(CO)cc2)O1)N1CCOCC1	5	-1	0	33*!	-1
C[C@@H]1CN([C@@H](C)CO)C(=O)c2cc(N(C)C)ccc2O[C@H]1CN(C)C(=O)Nc1ccc(F)cc1	4	0	0	35*	-2
C[C@H](CO)N1C[C@H](C)[C@@H](CN(C)S(=O)(=O)c2ccc(Cl)cc2)Oc2c(NC(=O)NC3CCCCC3)cccc2C1=O	1	1	0	21*	-3
Cc1n[nH]c(=O)c2c(NC(=O)CSc3nnc(C4CC4)n3C)oc(C)c12	3	-2	0	39*	-14
C[C@@H]1CN([C@@H](C)CO)S(=O)(=O)c2ccc(C#CCC3CCCC3)cc2O[C@H]1CN(C)Cc1cccc(C(=O)O)c1	-1	5	0	4	-10
Cn1cnc(S(=O)(=O)N[C@@H]2C=C[C@H](CC(=O)N3CCN(c4ccccc4)CC3)O[C@H]2CO)c1	0	-3	0	0	-102
C[C@H](CO)N1C[C@H](C)[C@H](CN(C)CC2CC2)Oc2ccc(NC(=O)Nc3ccc(F)cc3)cc2CC1=O	2	4	-1	42*	12
COc1ccc(NC(=O)Nc2ccc3c(c2)CC(=O)N([C@@H](C)CO)C[C@H](C)[C@H](CN(C)S(=O)(=O)c2cn(C)cn2)O3)cc1	0	-4	0	-6	-15
CC(C)(C)c1ccc(OCCC(=O)OCC(=O)NC2CC2)cc1	-1	-4	0	-5	-13
C[C@@H](NC(=O)C[C@H]1CC[C@H]2[C@@H](COC[C@H](O)CN2C(=O)Nc2ccccc2)O1)c1ccccc1	-1	0	0	50*	3
C/C(=N\NC(=O)c1sccc1C)c1cccnc1	0	0	0	-4	-18
CCCN(C)C[C@@H]1Oc2cc(-c3ccncc3)ccc2S(=O)(=O)N([C@@H](C)CO)C[C@@H]1C	5	-1	-1	-4	2
C[C@H]1CN([C@@H](C)CO)C(=O)c2cccc(N(C)C)c2O[C@H]1CN(C)C	3	-5	0	-4	4
CCCCCn1c(=O)c(C(=O)c2ccccc2)nc2ccccc21	3	·	·	·	-5
CC(=O)Nc1ccc(C(=O)OCC(=O)c2ccc(F)cc2)cc1	5	1	0	5	-13
CC(C)(C)NC(=O)/C=C/c1cccs1	3	-2	0	7	-9
CCC(=O)Nc1ccc2c(c1)OC[C@@H](C)N(C(=O)Cc1cccnc1)C[C@@H](C)[C@H](OC)CN(C)C2=O	0	-1	0	27*	-8
C[C@@H]1CN([C@@H](C)CO)C(=O)c2cc(NC(=O)CCCCCC(=O)Nc3ccccc3N)ccc2O[C@@H]1CN(C)Cc1ccc2c(c1)OCO2	2	1	0	20*	4
CCCC(=O)N1CC2(CCN(C)CC2)c2c(n(C)c3cc(OC)ccc23)[C@@H]1CO	·	2	·	64*	·
COCC(=O)N1CCCCN2[C@@H](CO)[C@H](c3ccc(C#Cc4ccccc4)cc3)[C@@H]2C1	-2	1	0	12	2
COc1ccc(NC(=O)N(C)C[C@@H]2Oc3c(NC(=O)Nc4ccc5c(c4)OCO5)cccc3C(=O)N([C@@H](C)CO)C[C@H]2C)cc1	1	2	0	3	-2
O=C1CN(Cc2ccc(F)cc2)C[C@H]2[C@@H](c3ccc(-c4cccnc4)cc3)[C@H](CO)N12	1	-1	·	24*	0
SMILES	ERAP1 HTS inh	MLL AF4-AF9 inh	FGF22 binding	DENV2 CPE	RAD52 anneal inh
COc1ccc(S(=O)(=O)Nc2ccc3c(c2)C(=O)N([C@H](C)CO)C[C@@H](C)[C@H](CN(C)C(=O)Nc2ccc(C(F)(F)F)cc2)OCCCC[C@@H](C)O3)cc1	-3	0	1.2*	18	-17
Cc1ccc2c(c1)-n1c(nc3ccc(C)cc3c1=O)C(Cc1ccc(O)cc1)NC2=O (centres undefined)	-2	3	0	33*	-5
CCCC(NC(=O)Cc1c(C)c2cc3c(C)c(C)oc3c(C)c2oc1=O)C(=O)N[C@@H](Cc1ccccc1)C(=O)O (some centres undefined)	0	-4	0	49*	-13
COc1cccc(C#Cc2cnc3c(c2)C(=O)N([C@H](C)CO)C[C@H](C)[C@@H](CN(C)C(C)=O)O3)c1	1	-2	0	24*	16
Cn1c(=O)c(Nc2ccc(O)cc2)c2c3c(cccc31)C(=O)c1ccccc1-2	1	29*	-1	-6	-1
COc1cccc2c1OCC(C(=O)O)C2 (centres undefined)	3	-2	43*	3	-20
O=C(O)C1=C[C@H](C2CC2)C[C@H](OCc2ccc(CO)cc2)O1	2	-4	0	22*!	5
CC(NC(=O)Cn1cccc1C(=O)c1ccccc1)c1ccc2c(c1)OCCO2 (centres undefined)	-4	0	43*	4	-30
COc1cc(CCC(=O)N2CCN(c3cccc(C)c3C)CC2)cc(OC)c1OC	3	1	0	-6	-9
C[C@H](CO)N1C[C@H](C)[C@@H](CN(C)CC2CC2)Oc2c(NC(=O)Nc3ccc(C(F)(F)F)cc3)cccc2C1=O	-17	0	0	-2	6
Cc1ccc([C@@H]2CC=C(C(=O)O)[C@H](c3ccc(C(C)(C)C)cc3)N2S(=O)(=O)c2ccc(C)cc2)cc1	1	-2	0	?	-23
CCC(O)c1cnc(OCc2ccccc2)nc1OCc1ccccc1 (centres undefined)	-3	-1	30*	3	-9
COc1ccc2c3c([nH]c2c1)[C@H](CO)N(C(=O)C1CCCCC1)CC31CCN(Cc2nccs2)CC1	1	-2	0	6	12
CC(C)NC(=O)N1CC2(C1)[C@H](c1ccccc1)[C@@H](CO)N2C(=O)c1ccccn1	·	-1	0	33*	8
CO[C@@H]1CN(C)C(=O)c2ccc(NC(=O)c3ccc(F)cc3)cc2OC[C@@H](C)N(C(C)=O)C[C@H]1C	-1	-2	0	-1	-13
O=C(NCc1ccccn1)C(=O)Nc1nc(C23CC4CC(CC(C4)C2)C3)cs1	1	·	0	-5	-12
CC(=O)Nc1ccc2c(c1)C(=O)N(C)[C@H]1CC[C@H](CC(=O)Nc3c(F)cccc3F)O[C@@H]1CO2	2	-7	0	-5	14
CN(C)CC#Cc1ccc([C@H]2[C@@H](CO)N3CCCCN(C(=O)Nc4ccccc4F)C[C@H]23)cc1	-1	2	-1	16	70*
